About 2,000 (36%) of roughly 5,500 compounds were called active. Another 18% or so got no clear call; they are omitted. Cut-off read from the data, not from the text of the source: active = normalized growth mostly below about 0.91 (no sharp cut-off); inconclusive = no clear call, values can overlap the other calls; inactive = mostly above about 0.92. Some of the results follow.
Assay: chemical genetic growth profiling, strain panel (AID 1159580);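 note: tested at 20 µM; growth read once vehicle control cultures reached saturation at 30 °C; 1 = growth at the plate median or of vehicle wells; lower values mean less growth of the strain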
Conditions: S. cerevisiae deletion strains, growth OD

Measured: normalized growth

CCN(CCCl)Cc1ccccc1Br
inactive: locus YAL040C, strain CLN3, hits give low values 1.06 | locus YCL061C, strain MRC1 (second series), hits give low values 0.994 | locus YDR363W, strain ESC2, hits give low values 0.91 | locus YER002W, strain NOP16, hits give low values 1.04 | locus YJR075W, strain HOC1, hits give low values 0.994 | locus YNL153C, strain GIM3, hits give low values 1.02 | locus YNL175C, strain NOP13, hits give low values 1 | locus YNL197C, strain WHI3, hits give low values 1.02 | locus YNL224C, strain SQS1, hits give low values 0.995 | locus YNL322C, strain KRE1, hits give low values 0.974 | locus YOR083W, strain WHI5 (second series), hits give low values 0.968 | locus YPL241C, strain CIN2, hits give low values 0.999
